ROMK primary: human ROMK K+ channel modulation, primary screen | Tet-inducible ROMK, thallium flux fluorescence; actives lie on both sides | B-score at 10 µM | 130,000 compounds, 2% hits | AID 1918;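 active = signal ratio slope over the read window, or its plate-corrected B-score, at least 3 SD from the plate mean, either direction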;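 note: B-score of the F/F0 ratio slope over 7 to 12 s after thallium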
Target sequence (P48048 whole entry, looked up): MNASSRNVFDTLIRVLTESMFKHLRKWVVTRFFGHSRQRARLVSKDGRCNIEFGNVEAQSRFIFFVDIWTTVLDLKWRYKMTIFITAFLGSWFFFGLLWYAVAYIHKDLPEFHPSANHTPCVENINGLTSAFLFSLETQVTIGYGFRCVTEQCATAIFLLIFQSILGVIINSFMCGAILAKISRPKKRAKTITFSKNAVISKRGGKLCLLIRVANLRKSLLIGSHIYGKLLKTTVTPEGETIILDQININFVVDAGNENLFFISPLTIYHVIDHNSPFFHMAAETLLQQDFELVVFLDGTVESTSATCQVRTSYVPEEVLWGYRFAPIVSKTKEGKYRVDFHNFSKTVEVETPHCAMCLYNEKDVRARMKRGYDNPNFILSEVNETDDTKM
HCT116 PTEN-null: growth suppressors of cells with PTEN tumor suppressor deletion; HCT116 PTEN-null viability, CellTiter-Glo, 60 h; hits give low values; viability, % at 10 µM; 140,000 compounds, 1.2% hits; AID 827;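 active = viability at or below a set limit, 4 SD under the median of all tested compounds, cut at about 3.7% in these data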;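 note: PTEN knockout HCT116 line with beta catenin targeted HCT116 as companion control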
Lmaj promast: inhibitors of Leishmania major promastigote growth; Leishmania major promastigotes, resazurin fluorescence viability; inhibition, % at 10 µM; 200,000 compounds, 9% hits; in the data active = inhibition above about 50%;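 note: promastigotes grown with compound for 44 hours at 28 °C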
HCT116 bCat-KO: beta-catenin-lacking colon tumor cell growth suppression; HCT116 beta-catenin knockout viability, CellTiter-Glo, 60 h; hits give low values; viability, % at 10 µM; 140,000 compounds, 1.5% hits;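 active = viability at or under a set limit, the compound median less 4 SD, cut at about 6% in these data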;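 note: 0% = Hyamine 1622 control at 20 µM and 100% = untreated cell control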
INS promoter inh: TRM-6 insulin promoter activity inhibition. 130,000 compounds, 0.9% hits. inhibition, % at 2 µM. TRM-6 cells (human fetal islet line), insulin promoter-eGFP reporter, imaging; reporter expression induced with tamoxifen;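 active = inhibition above the mean plus 3 SD, with well images judged a real hit on visual review, cut at about 60% in these data, passing the limit was not always enough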
p97 ATPase inh: inhibitors of human p97 ATPase. P55072. recombinant p97 ATPase, Kinase-Glo ATP luminescence, 3 h. inhibition, % at 8 µM. 220,000 compounds, 0.42% hits. AID 1481; in the data active = inhibition above about 15%;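 note: 0% = DMSO vehicle and 100% = wells lacking enzyme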
An asterisk follows results filed as active; i = inactive; · = no result given. The list is not random: actives were taken first. Their share in the collection is about 10%.

SMILES | ROMK primary | HCT116 PTEN-null | Lmaj promast | HCT116 bCat-KO | INS promoter inh | p97 ATPase inh
O=C(CNCc1cccc2ccccc12)Nc1ccccc1[N+](=O)[O-] | 0.035 | · | -11 | · | · | -4
Cc1nn(C)cc1CN1CCC(CO)(CCOc2ccccc2)CC1 | · | · | 74* | · | · | 0
COc1ccc(C(=O)NNc2ccccc2)cc1OC | · | 100 | 56* | 89 | 13 | 1
Cc1ccc(C2=NN(CCC(=O)NCc3ccc4c(c3)OCO4)C(=O)CC2)cc1 | -0.16 | 84 | 42 | 79 | 16 | 2
O=C(Nc1ccc(NC(=O)c2cc3ccccc3o2)cc1)c1ccc2c(c1)OCCO2 | 0.24 | · | -6 | · | -17 | -2
O=C(OCCNc1nc(-c2ccccc2)nc2ccccc12)c1cccnc1 | -1 | · | 57* | · | · | -1
O=C(NC1CCCC1)C(c1ccc(O)cc1)N(CC1CCCO1)C(=O)C1COc2ccccc2O1 (centres undefined) | -2 | 70 | 44 | 71 | -24 | 5
CC(C)N1C(=O)/C(=C\c2nc3ccccc3c(=O)n2-c2ccccc2)c2ccccc21 | -0.087 | 3.1* | 99* | 7 | -9 | -8
Nc1nnc(SCCOc2ccc(Br)cc2)s1 | 0.34 | 89 | -3 | 86 | · | 6
O=C(CNc1cccc([N+](=O)[O-])c1)N/N=C/c1ccc([N+](=O)[O-])o1 | -0.2 | · | 100* | · | 0 | 0
CCc1ccc(CN(C)Cc2nc(-c3cccc(Cl)c3)no2)nc1 | 0.4 | · | -4 | · | · | -5
Cc1ccc(NC(=O)ON=C2CCCC2)cc1 | 0.11 | 84 | 84* | 91 | -11 | -6
Fc1ccc(C2=Nn3c(nnc3-c3n[nH]c4c3CCC4)SC2)cc1 | 0.31 | 46 | 51* | 37 | · | 1
COc1ccc(Nc2nnc(Cc3ccc(Cl)cc3)c(=O)[nH]2)c(OC)c1 | · | 75 | -12 | 72 | · | 2
Cc1ccc(C)c(CN2C(=O)COc3ccc(C(=O)c4ccccc4C(=O)O)cc32)c1 | -0.22 | · | 100* | · | 31 | -1
COCCN(C(=S)Nc1cc(C)cc(C)c1)C(C)c1cccnc1 (centres undefined) | -0.71 | 94 | 95* | 87 | 14 | 2
CCOC(=O)C1C(=O)NC(c2ccccc2)=NC1c1ccc(O)c(OC)c1 (centres undefined) | 1.8 | · | -2 | · | · | 2
Cn1cnnc1Sc1ccc(C(=O)NCCC23CC4CC(CC(C4)C2)C3)cc1[N+](=O)[O-] | · | 74 | 51* | 83 | · | 2
O=c1ccc(NS(=O)(=O)c2ccccc2Cl)cn1Cc1ccc(Cl)c(Cl)c1 | 0.81 | · | -4 | · | · | 1
OCCn1c(C(F)(F)F)nc2ccccc21 | 0.25 | 0.4* | -7 | 1.0* | 19 | -1
Cc1ccc(NC(=O)CN(C)S(=O)(=O)c2cccs2)cc1F | · | 85 | 8 | 89 | 74* | 3
CC1(C)CC(=O)C(N=Nc2cccc(F)c2C#N)=C(O)C1 | -0.2 | · | · | · | · | 8
CCN1CCN(c2cc(N3CCc4ccccc4C3)c(F)cc2[N+](=O)[O-])CC1 | · | 0.5* | 61* | 1.0* | · | -7
CCCOc1ccc(-c2nc(C#N)c(NCCCn3ccnc3)o2)cc1 | · | 17 | 10 | 78 | -18 | -5
COc1ccc(N(CC(=O)NCc2ccccc2OC)S(=O)(=O)c2ccccc2[N+](=O)[O-])c(OC)c1 | -0.53 | · | 7 | · | · | 3
SMILES | ROMK primary | HCT116 PTEN-null | Lmaj promast | HCT116 bCat-KO | INS promoter inh | p97 ATPase inh
CC(C)(C)c1ccc(NC(=O)COC(=O)C2(C)CC2(Cl)Cl)cc1 (centres undefined) | 0.014 | · | 10 | · | 14 | 0
COc1cccc(C(=O)Oc2c(Br)cc(Br)cc2/C=N/NC(=O)c2cc(C)[nH]n2)c1 | -0.49 | · | 78* | · | · | 9
COc1cc(CNCc2cccs2)ccc1OCc1cccs1 | · | 76 | 100* | 72 | · | -2
Cc1cc2c(cc1C)-c1nnnn1C(C)(C)C2 | · | 99 | 38 | 111 | 13 | 12
O=C(c1sccc1Br)N1CCN(Cc2ccc3c(c2)OCO3)CC1 | · | · | · | · | · | 0
O=C(NCCOc1ccccc1)c1cc(C(=O)NCCOc2ccccc2)cc([N+](=O)[O-])c1 | -0.6 | 59 | 98* | 62 | 17 | -1
COc1ccc(CCNC(=O)c2ccc(CNS(=O)(=O)c3ccccc3)cc2)cc1OC | 0.24 | 91 | 70* | 88 | -23 | -3
CC(=O)N(C(C)=O)C1=C(C#N)C2(CCCCC2)Cc2ccccc21 | · | 80 | -1 | 81 | -44 | -7
CC(=O)NC1C(Oc2cccc(C)c2)OC2COC(c3ccco3)OC2C1O (centres undefined) | 0.13 | 99 | 44 | 102 | 32 | 3
Cc1cc(NCCCN2CCOCC2)n2ncc(-c3ccc(Cl)cc3)c2n1 | · | 66 | 99* | 64 | · | 2
OCCOc1cccc(CN2CCC(CO)(CCOc3ccccc3)CC2)c1 | · | · | -5 | · | · | 4
Cn1c(=O)c(=O)n(C)c2cc(S(=O)(=O)NCc3ccc(Cl)cc3)ccc21 | 0.96 | · | 100* | · | · | 0
CCCCOc1ncnc2c1[nH]c1ccc(C)cc12 | -0.024 | · | · | · | · | 0
COc1ccc(O)c(C=Nc2cc(NC(C)=O)c(Cl)cc2Cl)c1 | · | 105 | 64* | 93 | 15 | 3
COc1cccc(/C=N/NC(=O)c2ccc(CN3c4cccc5cccc(c45)S3(=O)=O)cc2)c1 | -0.46 | 84 | 82* | 90 | -38 | 5
Cc1cc(C(=O)Cn2ncc(Cl)c(Cl)c2=O)c(C)n1CC(F)(F)F | · | 0.8* | 63* | 0.5* | · | -7
C/C(=C\C(=O)c1ccncc1)Nc1ccccc1O | · | 40 | 57* | 56 | -88 | 3
COc1ccc(S(=O)(=O)Nc2ccc3c(c2)OCO3)cc1 | · | 95 | -2 | 98 | -9 | 2
Nc1c(C(=O)c2ccccc2O)cnn1-c1ccc(S(=O)(=O)N2CCOCC2)cc1[N+](=O)[O-] | -0.044 | · | -4 | · | · | -3
CC1(C)Cc2c(c(N3CCOCC3)nc3sc4c(N5CCOCC5)nnnc4c23)CS1 | 0.00074 | 103 | -6 | 105 | · | -2
CC(=O)Oc1ccc(N(C(C)=O)S(=O)(=O)c2cccs2)c2ccccc12 | 1 | 78 | 100* | 70 | 10 | 0
O=C(Nc1cc(Cl)ccc1Cl)c1ccc(-c2ccccc2)cc1 | · | 95 | 51* | 86 | 54 | -1
CCn1c(Sc2ccc([N+](=O)[O-])cn2)nnc1-c1ccco1 | -0.25 | · | 10 | · | · | -1
CC(C)(C)c1ccccc1OCCOCCN1CCCCCC1 | -0.0087 | · | 96* | · | · | -4
Cc1nn(-c2ccccc2)c(Cl)c1/C=N/Nc1nc2ccccc2n1C | -0.56 | 83 | 52* | 78 | 78* | 1
CC1=CC2=NC(=O)/C(=C\c3cc(C)n(-c4ccc(F)cc4)c3C)C(=N)N2O1 | · | 86 | -2 | 103 | 23 | -7
Cc1ccc(NC(=O)[C@@H]2CCCN2S(=O)(=O)c2ccccc2F)cc1S(=O)(=O)N1CCOCC1 | · | 98 | 2 | 91 | -27 | -6
Cc1ccsc1/C=C1\SC(N)=NC1=O | -0.43 | 96 | -5 | 82 | · | -3
COc1cc(CN2CCN(c3cccc(C)c3C)CC2)cc(Br)c1O | · | 98 | 95* | 94 | -27 | 2
COc1cc2c(cc1OC)C1=NC(=O)CN1C(SCc1ccccc1)=N2 | · | 96 | 0 | 88 | · | 2
